In all, about 48,000 compounds went through this assay and about 13,000 (27%) showed an effect of 50% or more. The list shows a part of the results.
test system: Wolbachia pipientis; test: Anti-Wolbachia Cell-Based Screen; assay type: functional; design: scale not given: in the data most compounds retested in dose-response had high values; settings: 5 µM

| SMILES | Percent Effect [%] |
| --- | --- |
| CCN1CCN(S(=O)(=O)N2CCCC2)[C@H]2CS(=O)(=O)C[C@H]21 | -2.731 |
| Cc1cccc(C(C(=O)N(C)Cc2ccon2)N(C)C)c1 (centres undefined) | 3.369 |
| O=C(Cc1cc2c(cc1Br)OCCO2)NC1CCS(=O)(=O)C1 (centres undefined) | -27.59 |
| Cc1cc(CNc2ccc(-c3nc(C4CC4)no3)cn2)no1 | -5.978 |
| CN(Cc1cn2c(n1)CN(C(=O)c1cccn1C)CC2)Cc1ccco1 | 10.07 |
| Cc1noc(C)c1CSCc1csc(CS(C)(=O)=O)n1 | 94.77 |
| O=C(O)CNc1cc(-c2nccnc2N2CCCC2)c2cc[nH]c2n1 | 94.3 |
| Cn1ccnc1CN1CCC(F)(F)C2(CCN(c3cccnc3)C2)C1.O=C(O)C(F)(F)F.O=C(O)C(F)(F)F (centres undefined) | 75.41 |
| Cn1cc(C2(C)CN(C(=O)COc3ccccc3F)CCO2)cn1 (centres undefined) | -6.052 |
| O=c1cc(N2CCCC2)cnn1Cc1noc(C2CCCO2)n1 (centres undefined) | -13.05 |
| CCn1c(N)nc2cc(C(=O)N3CCN(CC(F)(F)F)CC3)cnc21 | -2.793 |
| CCc1cnc(CN(C)C(=O)NC2CCN(CC3CC3)C2)s1 (centres undefined) | -7.872 |
| CNS(=O)(=O)CC(=O)N1CC2(CCCC2)c2c(F)cccc21 | -10.56 |
| Cc1nc(C2CCCN2Cc2cc(Cl)c3c(c2)OCCO3)no1 (centres undefined) | -1.319 |
| CCc1cc(O)nc(C2CCCN2C(=O)c2cc(CC)on2)n1 (centres undefined) | 115.4 |
| CCOC1CCN(C(=O)c2ccc(-n3ncc(C#N)c3N)cc2)CC1 | -10.17 |
| CS(=O)(=O)N1CC2(CCN(c3nccs3)CC2)c2ccccc21 | 6.686 |
| COCCC(=O)N1CCOCC(Cc2ccc3c(ccn3C)c2)C1 (centres undefined) | 165.7 |
| CC(C)CNC(=O)c1nc2c(s1)CCN(C(=O)c1cccnc1)CC2 | -3.468 |
| CN(C)c1cc2c(nn1)CCN(C(=O)c1ccc(-n3cccn3)nc1)C2 | 103.2 |
| CC(=O)NC1CCN(C(=O)Nc2cccc(C(F)(F)F)c2)CC1 | -0.6218 |
| CCS(=O)(=O)NCCNC(=O)N(Cc1ccc(C)o1)C(C)C | -16.03 |
| CN(C)C(=O)N1CCC2(CCCN(CCOc3ccccc3)C2)C1.O=C(O)C(F)(F)F (centres undefined) | 102.1 |
| CCn1nc(C)c(CCNC(=O)c2cccc(-n3cccn3)c2)c1C | -5.095 |
| CSc1ccc(CN(CCO)Cc2nccn2C)cc1 | -0.296 |
| NC[C@H]1CC[C@H](C(NC(=O)c2ccccc2)c2ccccn2)CC1 (some centres undefined) | -1.705 |

| SMILES | Percent Effect [%] |
| --- | --- |
| O=C(O)C(F)(F)F.OCCOCc1n[nH]c2c1CN(Cc1ccccn1)C2 | -2.311 |
| Cc1noc(C)c1CN1Cc2ccnn2CC(C(=O)NCC2CC2)C1.O=C(O)C(F)(F)F.O=C(O)C(F)(F)F (centres undefined) | -16.43 |
| CCN(C(=O)CN(C)C(c1cccc(F)c1)c1ccccn1)C1CC1 (centres undefined) | 13.51 |
| CCN(CC)c1ccc(-c2nc(-c3cccc(OC)c3OC)no2)cn1 | -1.328 |
| Fc1ccc(C2(NCc3noc(C4CC4)n3)CCC2)cc1 | 7.462 |
| Cc1cccc(S(=O)(=O)NC(=O)c2ccc3c(c2)nnn3C)c1 | -16.64 |
| N#Cc1nccnc1NCCC1CCN(CC(F)(F)F)CC1 | -10.09 |
| CN(C)C[C@H]1OC[C@@H]2CCN(C(=O)c3ccc[nH]3)C[C@@H]21.O=C(O)C(F)(F)F | -11.36 |
| CSc1ncccc1C(=O)N1CCC2(CC1)OCCCC2O (centres undefined) | -4.189 |
| Cc1nnc(NC(=O)NCc2cc(F)cc(F)c2)s1 | 4.254 |
| Cc1cccc(CN2CCc3c(nc(N4CCC(C)CC4)[nH]c3=O)C2)n1 | -8.966 |
| COCCS(=O)(=O)Nc1cc(Cl)ccn1 | 7.348 |
| CS(=O)(=O)Nc1cccc(CNC(=O)CCc2ccsc2)c1 | -4.988 |
| CC(=O)N1CCC(CSCc2ccco2)CC1 | -2.113 |
| COCC(=O)N1CCN(Cc2cc(-c3ccncc3)nn2C)CC1 | 92.41 |
| CC1CCCCN1c1nc2c(c(=O)[nH]1)CCN(Cc1ccccn1)C2 (centres undefined) | 67.76 |
| CC(C)c1cc(N2CCSCC2)n2nccc2n1 | -0.2231 |
| CCCNC(=O)CCNC(=O)Cc1nc(-c2ccco2)oc1C | -2.58 |
| O=C(COc1ccc2c(c1)CCCC2=O)NCc1ccco1 | 5.581 |
| CC1CCN(CC2(O)CCCN(Cc3cccc(F)c3F)C2=O)CC1 (centres undefined) | -9.136 |
| N#Cc1ccccc1CN1C[C@H]2CC[C@@H]1CN(C(=O)c1cccnc1)C2 | -5.944 |
| c1ccc(CCCN2CCN(c3ccc4nncn4n3)CC2)cc1 | 101.5 |
| COCC(C)NC(=O)c1nnn(-c2ccc(F)cc2)n1 (centres undefined) | -1.834 |
| CN1CCOC(c2cncc(CCC(N)=O)n2)C1 (centres undefined) | 120.9 |
| CCC(=O)NCC(=O)NC(Cc1ccccc1)c1sccc1C (centres undefined) | 6.747 |
| CN(C)CCN1CCCC12CCN(Cc1nccn1C)CC2.O=C(O)C(F)(F)F.O=C(O)C(F)(F)F.O=C(O)C(F)(F)F | 106.1 |

| SMILES | Percent Effect [%] |
| --- | --- |
| O=C(O)C(F)(F)F.O=C(O)C(F)(F)F.c1ccc(N2CC[C@H](OCC3CC3)[C@@H]2Cc2cccnc2)nc1 | 102.1 |
| COc1c(CNC(C)C(=O)NC2CCCC2)c(C)nn1C (centres undefined) | 6.635 |
| O=C(Cc1ccsc1)N1C[C@@H]2COC[C@]2(COCc2cccnc2)C1.O=C(O)C(F)(F)F | -1.782 |
| Cc1cccnc1CSCCCNS(C)(=O)=O | -17.43 |
| CCOc1ccc(CN(C)C(=O)NC(C)c2nncn2C)cc1 (centres undefined) | -12.44 |
| O=C(Nc1ccc(Cl)cn1)C1CCCN(CCc2ccncc2)C1 (centres undefined) | -1.04 |
| O=C(NCCn1ccc(-c2ccccn2)n1)C1CCC1 | 100.8 |
| O=C(NC[C@H]1OC[C@@H](NC2CCCC2)[C@@H]1O)C1CCCC1 | 10.82 |
| COC(=O)c1ccc(S(=O)(=O)N2CCC(Oc3cccnn3)CC2)cc1 | -19.83 |
| Cc1nn(C)c(C)c1C1CCCN1Cc1nc(-c2ccco2)oc1C (centres undefined) | -2.901 |
| CC(=O)N1CCC(n2nccc2-c2cnc(NCCO)nc2)CC1 | 90.32 |
| COc1ccccc1C1CNC(=O)c2nc(-c3nccn3C)[nH]c2C1 (centres undefined) | 6.875 |
| Cc1nnc(NC(=O)NCc2ccc(F)cc2)s1 | 93.84 |
| O=C(Cc1cccnc1)NC1CCCN(CCCc2ccccc2)C1 (centres undefined) | 124.1 |
| Cn1nnc2c1CCN(C(=O)C1CC1)C2COCCN1CCCC1.O=C(O)C(F)(F)F (centres undefined) | -5.654 |
| CCn1cnnc1C1CCN(C(=O)c2ccccc2OC)CC1 | -6.439 |
| NC(=O)C1CCN(C(=O)NCc2ccccc2Cn2cncn2)CC1 | -13.11 |
| Cc1cc(C(=O)N2C[C@H](c3ccccc3)[C@@H](N)C2)c2ccc(F)cc2n1 | 109.4 |
| CCN(Cc1cccc2c1OCO2)C(=O)Nc1ccccn1 | 122.5 |
| Clc1cc(N2CCC(N3CCCC3)CC2)nc2[nH]ccc12 | 113 |
| CC(C)(C)c1ncc(C(=O)NCCNS(C)(=O)=O)s1 | 118.2 |
| COc1ccc(F)cc1C(=O)N1CCC2(CCC(=O)N(C(C)C)C2)CC1 | -13.7 |
| CCCN(CCC)S(=O)(=O)NC(C)C(=O)N(C)C (centres undefined) | -7.467 |
| CS(=O)(=O)NCC1CCCN(c2ccc(C#N)cn2)C1 (centres undefined) | 7.798 |
| Cc1ccsc1C(Cn1ccnc1-c1ccccc1C(=O)O)N(C)C (centres undefined) | -13.02 |
| CN1CCCC2(CCN(c3cccc(C#N)n3)C2)C1=O (centres undefined) | 8.303 |

| SMILES | Percent Effect [%] |
| --- | --- |
| CN1CCC(CCNC(=O)c2ccc(N(C)S(C)(=O)=O)cc2Cl)CC1 | -5.905 |
| COc1ccc(OC)c(C2CCN(CC(C)(C)N3CCOCC3)C2)c1 (centres undefined) | -1.124 |
| NC(=O)c1cc2c(nc1-c1ccoc1)CCC2 | -15.41 |
| O=C(c1ccccc1)N1CCN(CC2CCOc3ccccc3C2)CC1 (centres undefined) | -9.678 |
| O=C(O)Cn1nc(C2CC2)c2c(-c3ccco3)ccnc21 | 121.5 |
| Cc1noc(C)c1C(C)NC(=O)N1CCN(c2cccs2)CC1 (centres undefined) | 5.123 |
| O=C(O)C(F)(F)F.O=C(O)C(F)(F)F.c1cc(CN2CCO[C@H]3[C@H](OCCN4CCCC4)CC[C@@H]32)co1 | 81.09 |
| CCNC(=O)N(C)C(c1cccnc1)C(C)C (centres undefined) | -2.757 |
| COc1ccc([C@@H]2CN(c3cc(C(=O)O)ccn3)C[C@H]2N(C)C)cc1 | -11.81 |
| CCCN1CCCC2(CCN(S(=O)(=O)c3cc(C)nn3CC)C2)C1=O (centres undefined) | -15.13 |
| COc1ccc(-n2ccc(C(=O)N3CCN(C)CC3C)n2)cc1 (centres undefined) | -4.695 |
| COC1(CNS(=O)(=O)c2ccccc2Br)CCSC1 (centres undefined) | -11.32 |
| CCCN1CCC(N2CCN(c3cccc(C)n3)CC2)CC1 | 3.962 |
| COc1ccc(-c2nnc([C@H]3CCN(CC(C)(C)C)C3)o2)cc1 | 4.195 |
| CNC(=O)c1cn2cc(-c3ccc(F)cc3)n(CC=C(C)C)c(=O)c2n1 | 0.6659 |
| Cl.O=C(Nc1cc(C(F)(F)F)c[nH]c1=O)C1CCCCN1 (centres undefined) | 99.37 |
| CCSc1cc(C(=O)NCCC(=O)Nc2ccccn2)ccn1 | -16.79 |
| CN(C)C(=O)[C@@H]1C[C@@H]2[C@@H](CCN2Cc2nccs2)O1.O=C(O)C(F)(F)F | 111.2 |
| CCN(Cc1ccncc1)C(=O)C(C)n1ccnc1C(C)C (centres undefined) | 110.2 |
| CS(=O)(=O)N1CC(c2ncn3ccccc23)C1 | 16 |
| O=c1oc(-c2ccc(F)cc2)nn1CC1CCOC1 (centres undefined) | -10.24 |
| CCN(CC)C(=O)c1cccc(Cn2nc(C)cc2C)c1 | -2.548 |
| CN1CCC(c2cccc(Cc3ccc(F)cc3)n2)CC1 | -5.274 |
| COc1ccc(C(N)c2cccc(S(C)(=O)=O)c2)cc1 (centres undefined) | 4.589 |
| CCOC(=O)C1CCN(C(=O)c2cnn(-c3ccc(C)cc3)c2N)CC1 | 105.1 |
| Cc1cnc(N2CCC3(CC2)CCN(c2cncnc2)C3=O)nc1 | -8.08 |

— ChEMBL document CHEMBL3988442, “University of Dundee, Small-Polar-MMV Screening Library” (2021)
